PolyA inhibitor: polyadenylation inhibitors in yeast reporter cells, primary screen, luminescence, S. cerevisiae | S. cerevisiae SKY197-pL101 polyadenylation reporter, beta-gal luminescence; efflux-impaired pdr1/pdr3 knockout yeast; score 100 = 6 SD above DMSO | activity score, % at 12 µM | hit rate 0.02% among 300,000 | AID 1875, 2009;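 active means lowest replicate activity score at least 50, where 100 means six control SD above control mean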;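 further: yeast exposed to compound for 9 h at 30 °C; higher score means more reporter readthrough which indicates perturbed polyadenylation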
NALP1 yeast inh: NALP1 inflammasome inhibitors in reconstituted yeast, colorimetric, S. cerevisiae, triplicate retest; S. cerevisiae NALP1/ASC/caspase-1 growth, X-gal OD620, 72 h; inhibition, % at 10 µM; hit rate 0.61% among 280,000; in the data active means inhibition mostly above about 24%, no sharp cut-off; inactive means mostly below about 32%
APOBEC3A inh: APOBEC3A ssDNA deaminase inhibitors, primary screen, selectivity assay for APOBEC3G inhibitor project, biochemical, FAM/TAMRA oligo cleavage fluorescence; inhibition, % at 20 µM; recombinant A3A, FAM/TAMRA ssDNA deamination fluorescence; DNA dC->dU-editing enzyme APOBEC-3A (Homo sapiens), P31941; hit rate 0.41% among 330,000;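 active means at least 40% inhibition at 20 µM here, with at most 30% in a related deaminase screen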
Target sequence (P31941 whole entry, looked up): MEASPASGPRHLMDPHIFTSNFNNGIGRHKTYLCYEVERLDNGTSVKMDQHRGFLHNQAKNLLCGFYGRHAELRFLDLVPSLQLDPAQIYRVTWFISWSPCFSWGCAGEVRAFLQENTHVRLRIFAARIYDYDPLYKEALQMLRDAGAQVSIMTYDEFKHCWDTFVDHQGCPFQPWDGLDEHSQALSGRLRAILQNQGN
A3G deaminase: APOBEC3G DNA deaminase inhibitors, primary screen, biochemical, fluorescence, single-stranded DNA substrate, uHTS; AID 493012, 2011; DNA dC->dU-editing enzyme APOBEC-3G (Homo sapiens), Q9HC16; recombinant A3G, ssDNA deamination FAM/TAMRA fluorescence; hit rate 0.28% among 330,000; inhibition, % at 20 µM;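 active means inhibition of at least 40% at 20 µM, with no more than 30% in the related APOBEC3A deaminase screen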
APOBEC3G confirm: APOBEC3G deaminase inhibitor retest, confirmation, biochemical, fluorescence, single-stranded DNA substrate, single concentration | shares compounds with A3G deaminase | recombinant A3G ssDNA deaminase, UDG/FAM-TAMRA fluorescence | inhibition, % at 20 µM | hit rate 72% among 890 | AID 493152, 2011;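 active means inhibition reaching a set limit in any replicate at 20 µM, the limit being 80% of the first screen's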
UDG A3G counter: E. coli UDG inhibitors, confirmation, counter-screen for APOBEC3G inhibitor project, biochemical, single concentration, fluorescence, FAM/TAMRA oligo. shares compounds with A3G deaminase. UDG counterscreen. inhibition, % at 20 µM. 710 tested, under 10 active. AID 504715, 2011;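 active means compounds giving 40% or more inhibition at 20 µM in any one of the three replicates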;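 further: inhibitors lower the FAM signal released by uracil excision and alkaline cleavage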
Target sequence (P12295 whole entry, looked up): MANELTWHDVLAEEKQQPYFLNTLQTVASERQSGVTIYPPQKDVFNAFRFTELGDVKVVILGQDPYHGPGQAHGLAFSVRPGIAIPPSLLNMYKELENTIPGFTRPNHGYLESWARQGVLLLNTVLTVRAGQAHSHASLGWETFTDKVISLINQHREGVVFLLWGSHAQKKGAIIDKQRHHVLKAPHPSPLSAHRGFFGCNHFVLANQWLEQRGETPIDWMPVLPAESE
Large screens that a line does not name were inactive (follow-up assays come after a bar, where shown). Most compounds without a hit are left out; they make up all but 1.2% or so of the library.

CCNS(=O)(=O)c1ccc(NC(=O)Cc2ccc(F)cc2)cc1	none
CCn1cc(C(=O)Nc2ccc(Cl)cc2Cl)cn1	none (no result: NALP1 yeast inh)
CCOc1cc(C(=O)Nn2cnnc2)cc(OCC)c1OCC	none
Cc1ccccc1C(=O)NC1CCN(CC(=O)NCc2cccs2)CC1	none
Cc1ccc(CN(C)C(=O)CN2C(=O)NC3(CCCc4ccccc43)C2=O)c(C)c1 (stereo not given)	none (no result: PolyA inhibitor, NALP1 yeast inh)
Cc1ccc(-c2n[nH]c(=S)n2C)cc1Cl	A3G deaminase 50 | APOBEC3G confirm 61 | UDG A3G counter inactive
O=C(/C=C/Nc1ccc(Oc2ccccc2Cl)cc1)c1ccco1	none
O=C(NN1C(=O)C2CC=C(Cl)CC2C1=O)c1ccncc1 (stereo not given)	A3G deaminase 40 | APOBEC3G confirm 41 | UDG A3G counter inactive
CCN(CC)CCOC(=O)c1cc(Cl)c(N)cc1OC	none (no result: PolyA inhibitor, NALP1 yeast inh)
COc1cc(C(=O)OCC(=O)Nc2ccc(S(=O)(=O)N3CCCC3)cc2)cc(OC)c1OC	none (no result: PolyA inhibitor, NALP1 yeast inh)
CN1CCC(=NNC(=O)CN(c2ccccc2)S(=O)(=O)c2ccccc2)CC1	none
COC(=O)c1sc(NC(=O)CSc2nnnn2C)nc1C	A3G deaminase 56 | APOBEC3G confirm inactive | UDG A3G counter inactive
O=C(/C=C/c1ccc(F)cc1)c1cc(Br)ccc1O	none
NC(=O)NC(=O)C(Nc1ccc(N2CCCCC2)cc1)c1ccccc1 (stereo not given)	none
Cc1nnc(N=c2ssnc2Cl)o1	A3G deaminase 73.8 (no result: PolyA inhibitor, NALP1 yeast inh) | APOBEC3G confirm 89.2 | UDG A3G counter inactive
O=[N+]([O-])c1cccc(/C=N/n2c(-c3cccnc3)n[nH]c2=S)c1	A3G deaminase 69 | APOBEC3G confirm 74 | UDG A3G counter inactive
CN1CCN(C(=O)c2sc(=S)n(-c3ccccc3)c2N)CC1	A3G deaminase 66 | APOBEC3G confirm 81 | UDG A3G counter inactive
COc1ccc(-n2sc3ccc(F)cc3c2=O)cc1	A3G deaminase 67 (no result: PolyA inhibitor, NALP1 yeast inh) | APOBEC3G confirm 81 | UDG A3G counter inactive
COCCn1c(SCC(=O)N2CCCc3ccccc32)nc2c(c1=O)SC(C)C2 (stereo not given)	A3G deaminase 81.7 | APOBEC3G confirm inactive | UDG A3G counter inactive
CCOc1ccc(C(=S)NC2CCCCC2)cc1OC	A3G deaminase 58.4 | APOBEC3G confirm 50.5 | UDG A3G counter inactive
COC(=O)CCC(=O)Nc1sc(C)c(C)c1C(N)=O	A3G deaminase 56.6 | APOBEC3G confirm 54.6 | UDG A3G counter inactive
O=C1CCC(C(=O)Nc2cccc(S(=O)(=O)Nc3ccccc3F)c2)=NN1	A3G deaminase 72.9 (no result: PolyA inhibitor, NALP1 yeast inh) | APOBEC3G confirm 63.0 | UDG A3G counter inactive
Cc1nc(NC(=O)CSc2nnnn2C)sc1C	none
O=C(NCCc1ccc(Cl)cc1)C1CCCN(S(=O)(=O)N2CCCCCC2)C1 (stereo not given)	none
CCCCC(=O)Nc1ccc(C(N)=O)cc1	none (no result: NALP1 yeast inh)
CC(C)(C)n1nnnc1C(c1cccnc1)N(Cc1ccccc1)Cc1ccco1 (stereo not given)	A3G deaminase 40.7 | APOBEC3G confirm inactive
COc1ccccc1CNC(=O)CC(C)C	none
Cc1ccc(NC(=O)Cc2noc3ccccc23)cc1	none
Cc1ccc(C(=O)c2ccc(C)cc2)cc1	none
COc1cccc(OCc2cc(/C=N/NC(=O)c3ccn[nH]3)ccc2OC)c1	A3G deaminase 45.6 | APOBEC3G confirm inactive
Cc1cc(C)n(-c2ccc(F)cc2)c(=O)c1C(=O)O	none

High-throughput results deposited in PubChem BioAssay by several laboratories.
